According to PubChem BioAssay AID720706 (Broad Institute, 2013):
In all, about 350,000 compounds went through this assay and about 5,500 (1.6%) were called active.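 How the source made its calls: active means significant combined selectivity score with lowered wild-type GFP, culture density cut under 30%, mutant RFP and density less affected; inactive means any of these conditions unmet.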 The sample as a whole holds a higher share of actives than the screen did.

Assay: GFP drop in mixed WT/humanized-ribosome E. coli culture – GFP/RFP fluorescence, OD600, single point, bacterial rRNA inhibitor project, primary screen (AID 720706)
Conditions: E. coli WT GFP vs humanized-ribosome RFP mutants, 24 h; GFP signal change (wild-type ribosome): stronger effect = lower value, DMSO median 0, no signal -100; OD600 change: measured here: OD600 growth, DMSO median 0, no signal -100; RFP signal change: measured here: RFP humanized mutant strains, DMSO median 0, no signal -100, concentration not given here

SMILES | GFP signal change (wild-type ribosome) | OD600 change | RFP signal change
CC(C)NC(=O)Nc1cccc2c1O[C@H](CN(C)Cc1ccccc1)[C@H](C)CN([C@H](C)CO)C2=O | 3.96% (inactive) | 10.7% | -0.787%
C[C@H](CO)N1C[C@H](C)[C@@H](CN(C)C(=O)c2ccncc2)Oc2cc(C3=CCCCC3)ccc2S1(=O)=O | -1.29% (inactive) | -9.47% | -3.74%
O=C(OCC(=O)c1cccs1)c1ccc([N+](=O)[O-])o1 | 9.6% (inactive) | 5.51% | 1.76%
COC(=O)[C@@H]1[C@@H](CO)[C@@H]2Cn3c(ccc(-c4ccccc4F)c3=O)[C@@H]2N1CC1CCOCC1 | 1.95% (inactive) | -6.47% | 6.87%
COc1ccc2c3c(n(C)c2c1)[C@H](CO)NCC31CN(S(=O)(=O)c2cccc(C)c2)C1 | -0.56% (inactive) | -33% | 8.22%
CN1C(=O)c2cc(NC(=O)c3ccccc3)ccc2OC[C@@H]2O[C@@H](CC(=O)NC3CCCC3)CC[C@H]21 | 0.592% (inactive) | 4.01% | 0.386%
COc1ccc(/C=N/N(C)C2=NS(=O)(=O)c3ccccc32)cc1OC | 14.8% (inactive) | 9.54% | -0.4%
CCOc1ccc(/C(O)=C2\C(=O)C(=O)N(c3ccc(OC)cc3)C2c2ccccc2[N+](=O)[O-])cc1 (stereo unspecified) | -20.6% (active) | 6.17% | 5.06%
O=C(NCC[C@@H]1CC[C@@H](NC(=O)C2CCCC2)[C@H](CO)O1)c1cnccn1 | 3.79% (inactive) | 7.83% | -1.44%
Cc1[nH]c2ccc(C(=O)N3CCN(C)CC3)cc2c1C | 6.6% (inactive) | 11% | 3.29%
Fc1cccc2ncnc(OCc3ccccc3)c12 | -30.9% (active) | -18% | -2.44%
Cc1ccc(NC(=O)c2sc3nc(N)c(C#N)cc3c2N)cc1 | 1.14% (inactive) | 1.53% | 1.97%
COc1ccccc1Oc1nc(-c2cccnc2)nc2ccccc12 | -34.3% (active) | -23.4% | -3.61%
CN(C)C(=O)c1ccc(-c2ccccc2[C@H]2[C@@H](CO)N(C(=O)C3CCCCC3)[C@H]2C#N)cc1 | -3.32% (inactive) | 0.601% | -4.88%
COc1ccc2oc(C(=O)NCc3ccco3)c(C)c2c1 | -31.1% (active) | -11.6% | 2.2%
COc1ccc(SSc2ccc(OC)cc2C(=O)O)c(C(=O)O)c1 | 11.9% (inactive) | 11.8% | -2.19%

SMILES | GFP signal change (wild-type ribosome) | OD600 change | RFP signal change
C[C@@H]1CN([C@H](C)CO)C(=O)c2cccc(NC(=O)Nc3ccc4c(c3)OCO4)c2O[C@H]1CN(C)S(=O)(=O)c1ccccc1 | -2.91% (inactive) | -5.67% | -1.37%
O=C(COC(=O)CCCSc1nc2ccccc2[nH]1)Nc1ccc(Oc2ccccc2)cc1 | -34.8% (inactive) | -55% | 0.945%
O=C(NNC(=S)NC1CC2CCC1C2)c1ccc(Cl)cc1 (stereo unspecified) | -24.6% (active) | -6.95% | -4.4%
CCN(CC)C(=O)C(=O)Nc1cccc(Br)c1 | 2.19% (inactive) | 1.55% | -1.36%
O=C(Nc1cccc([N+](=O)[O-])c1)N1CCc2ccccc2C1 | -21.9% (active) | -13.6% | -7.36%
C=CCNc1nc(Nc2ccc(Cl)cc2)nc(OC)n1 | -33.3% (inactive) | -34% | -2.27%
C=CCc1c(C)nc2cc(-c3ccccc3)[nH]n2c1=O | -6.23% (inactive) | -4.26% | -2.25%
COc1ccc(Cn2c(-c3ccc(Cl)cc3)c[n+]3ccccc23)cc1 | -31.8% (active) | -12.7% | 10%
CCC(=O)N1C[C@@H](C)[C@H](OC)CN(C)C(=O)c2ccc(NC(=O)c3cc(C)on3)cc2OC[C@H]1C | 0.768% (inactive) | 1.75% | -1.23%
COc1ccc(CN(C)C[C@@H]2OCCCC[C@H](C)Oc3ccc(NS(=O)(=O)c4cccs4)cc3C(=O)N([C@H](C)CO)C[C@@H]2C)cc1 | 1.91% (inactive) | -7.75% | 1.8%
C[C@H](O)C#Cc1cnc2c(c1)C(=O)N([C@H](C)CO)C[C@H](C)[C@@H](CN(C)C(=O)Nc1ccc(F)cc1)O2 | 1.18% (inactive) | 9.67% | -3.38%
COc1ccc(-c2ccc3c(c2)C2CC3CCN2CCC#N)cc1 (stereo unspecified) | -28.2% (active) | -19.1% | -3.22%
COc1cccc(NC(=O)C2CCCN(c3ncnc4c3nc3n4CCCCC3)C2)c1 (stereo unspecified) | -27.7% (inactive) | -29.9% | -2.84%
C[C@H]1CN([C@@H](C)CO)C(=O)Cc2cc(NC(=O)Cc3ccccc3)ccc2O[C@H]1CN(C)S(=O)(=O)c1ccc(Cl)cc1 | 6.12% (inactive) | 0.505% | -2.09%
Nc1nc(SCC(=O)NCCN2CCOCC2)nc2sc3c(c12)CCC3 | 4% (inactive) | 8.61% | -0.37%
Cc1noc(C)c1NC(=O)Nc1ccc2c(c1)C(=O)N([C@@H](C)CO)C[C@H](C)[C@@H](CN(C)C(=O)C1CCCCC1)OCCCC[C@@H](C)O2 | 1.51% (inactive) | 8.89% | -0.802%
